The source of these data is PubChem BioAssay (NCATS).

Results filed as inconclusive are left out. A number with no mark means an inactive call. Calls of active or inactive are those of the source. Calls come from the whole dose curve; as a rule, active = well fitted curve in the direction sought with a large enough effect; inconclusive = small, poorly fitted or top-dose-only effect, or another doubt; inactive = no such curve, though single readings can be large; an effect the other way counts as inactive or inconclusive.

Test [1] can be described thus: U-118MG Cancer Cell Toxicity qHTS against the NCATS CANVASS Library (AID 1347351). In outline: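 Viability read-out: CellTiter-Glo luminescence after 72 h compound exposure at 37 °C/5% CO2. Cells plated at 1000/well, 4 h pre-incubation; 11-point titration. Bortezomib served as control.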
In general terms: In qHTS, concentration-response curves come from the screen itself.

The nature of test [2]: HPAF-II 24hr Apoptosis Induction qHTS against the NCATS CANVASS Library (AID 1347356). In outline:
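Luminescent caspase-3/7 signal (DEVD substrate, Caspase-Glo) served as read-out, taken 15 min after reagent addition to HPAF-II cells exposed 24 h to compounds.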

Test [3] in a line: HEK293 18hr Apoptosis Induction qHTS against the NCATS CANVASS Library (AID 1347357). In outline:
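Caspase-3/7 luminescence (DEVD substrate, Caspase-Glo) after 18 h compound exposure of HEK293 cells, 500 cells/well; 11-point series; doxorubicin titration as control.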

Test [4] can be described thus: HPAF-II 18hr Apoptosis Induction qHTS against the NCATS CANVASS Library (AID 1347360). In outline:
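Caspase-Glo 3/7 luminescence (DEVD substrate) after 15 min RT; HPAF-II, 500 cells/well, 18 h compound exposure at 37 degrees C, qHTS series; doxorubicin control 0.1nM - 4uM.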

A short description of test [5]: HEK293 12hr Apoptosis Induction qHTS against the NCATS CANVASS Library (AID 1347361). In outline:
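500 HEK293 cells/well; cpds pin-transferred, 11-pt conc series; 12 h, 37 degrees C/5% CO2; Caspase-Glo 3/7 added, 15 min RT dark; luminescence.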

For test [6], the system named is NAD(P)H diaphorase (Clostridium kluyveri). Nature of the test: Diaphorse counterscreen qHTS: Assay Interference Panel against the NCATS CANVASS Library (AID 1347362). The gist of the method: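 Clostridium kluyveri diaphorase in PBS with 0.01% Tween-20 was preincubated 15 min at room temperature in the dark with compounds (11-point series). Resorufin fluorescence (ex 525/20, em 598/25) was read 5 min after adding resazurin/NADH.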

A short description of test [7]: MCF7 Cancer Cell Toxicity qHTS against the NCATS CANVASS Library (AID 1347369). Note: potency is the fitted concentration of half-maximal effect. In outline:
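Luminescent ATP signal (CellTiterGlo) served as the cytotoxicity read-out after MCF7 breast cancer cells had been incubated 72 hr at 37C with natural products in an 11-point titration.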

Test [8] is described as follows: J3T Cancer Cell Toxicity qHTS against the NCATS CANVASS Library (AID 1347371). Note: potency is the fitted concentration of half-maximal effect. The gist of the method: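 Cells plated at 500 per well, compounds pin-transferred, plates incubated 72 hr at 37C, then CellTiterGlo added and luminescence read to measure ATP content.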
In test [9] the target is Nuclear receptor subfamily 1 group I member 3 (Homo sapiens) (UniProt Q14994). Nature of the test: qHTS for Constitutive Androstane Receptor (CAR) Antagonist screened against the NCATS CANVASS Library (AID 1347372). Note: potency is the fitted concentration of half-maximal effect. In outline: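 HepG2 cells stably carrying hCAR and a CYP2B6-2.2kb luciferase reporter were exposed to compounds plus 50 nM CITCO for 24hr at 37C. CAR activity was read by ONE-Glo luminescence, with viability measured first by CellTiter-Fluor.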
Chain of Nuclear receptor subfamily 1 group I member 3 (Homo sapiens) (Q14994 whole entry, looked up): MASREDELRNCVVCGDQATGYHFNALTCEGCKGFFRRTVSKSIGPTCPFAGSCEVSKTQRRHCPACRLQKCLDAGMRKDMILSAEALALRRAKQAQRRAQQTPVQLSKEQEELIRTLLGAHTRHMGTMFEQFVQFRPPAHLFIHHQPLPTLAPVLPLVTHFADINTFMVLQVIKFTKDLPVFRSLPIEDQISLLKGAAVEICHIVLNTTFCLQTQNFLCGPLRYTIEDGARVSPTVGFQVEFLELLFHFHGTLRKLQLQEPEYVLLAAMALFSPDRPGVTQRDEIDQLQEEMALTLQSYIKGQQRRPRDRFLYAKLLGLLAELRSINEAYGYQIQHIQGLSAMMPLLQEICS

Test [10] in a line: 10-beta competent E. coli microbial cell viability qHTS against the NCATS CANVASS Library (AID 1347376). Note: series mostly up to about 46 µM. The gist of the method:
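E. coli 10-beta, 0.2 OD; cpds 11-pt; o/n 37C, 5% CO2; BacTiter-Glo 20 min RT; luminescence (ATP) = viable cells. Daunomycin ctrl.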

Test [11] in a line: qHTS for H2AX Agonists against the NCATS CANVASS Library (AID 1347378). In outline: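 TR-FRET readout (ex 320 nm, em 665/620 nm ratio) of phospho-H2AX (S139) in CHO-K1 lysates. Cells treated 3 hr at 37C with compound titration, 0.76% DMSO; lysis 30 min, antibody detection 24 hr at RT.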
Test [12] is described as follows: Cytotoxicity qHTS for assessment of Hepg2 cells membrane integrity screened against the NCATS CANVASS Library (AID 1347387). The gist of the method:
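qHTS, 11-pt conc. series, 0.59 nM - 46 uM final; HepG2 2000 cells/well, overnight attachment; 5 hr compound exposure 37C/5% CO2; CytoTox-ONE, 10 min RT; fluorescence ex560/em590 = LDH from damaged membranes.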

A short description of test [13]: Secretion counterscreen for inhibitors of the SERCaMP assay screened against the NCATS CANVASS Library (AID 1347390).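 Note: light from luciferase secreted into medium read as a measure of general secretion; series mostly up to about 77 µM.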 In outline:
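Luminescence from constitutively secreted GLuc in SH-SY5Y-GLuc STOP cells, read after coelenterazine addition, served as read-out. Compounds tested 0.001 - 77 uM for 20 h at 37C; Brefeldin A as positive control.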
Background: A counterscreen serves to expose hits that act by an unwanted route or on another target.

The nature of test [14]: Vero-766 cells viability qHTS against the NCATS CANVASS Library: Counterscreen for Zika virus inhibition assay (AID 1347394). Note: nearly all actives have a fitted effect of over 60% in size. Note: potency is the fitted concentration of half-maximal effect. In outline:
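CellTiter-Glo luminescence, lower signal indicating cytotoxicity. Vero 766 cells without Zika virus, 1000 cells/well, plated overnight, then treated 72 h at 37C across an 11-point series.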

Test [15] in a line: KB-3-1 Cancer Cell Toxicity qHTS against the NCATS CANVASS Library (AID 1347366). Note: series mostly up to about 46 µM; nearly all actives have a fitted effect of over 75% in size. In outline: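 500 KB-3-1 cells/well; compounds pin-transferred, 11-pnt series; 72 hr, 37C/5% CO2; CellTiter-Glo, 10 min RT; luminescence read-out.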
Test [16] in a line: qHTS for ATAD5 Antagonist screened against the NCATS CANVASS Library (AID 1347370). Note: nearly all actives have a fitted effect of over 65% in size. Note: potency is the fitted concentration of half-maximal effect. The gist of the method:
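HEK293T cells with stably integrated ATAD5-luciferase reporter, 2000/well, 5 h attachment; compounds plus 10 µM 5-fluorouridine, 16 h at 37 °C. Luciferase luminescence read, with CellTiter-Fluor viability read first.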

A short description of test [17]: qHTS for Inflammasome Signaling Inhibitors: IL-1-beta AlphaLISA screen against the NCATS CANVASS Library (AID 1347379).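 For Potency: secreted IL-1B measured as AlphaLISA emission at 615 nm; potency is the fitted concentration of half-maximal effect.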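 Note: human THP-1 cells primed with LPS then triggered with ATP.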 The gist of the method: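 THP-1 cells pretreated 1 hr with compound (up to 57.5 uM final), then stimulated with LPS (250 ng/mL final) and ATP (1.25 mM final). Secreted IL-1B measured by AlphaLISA after 16 hr; glyburide as positive control.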
Test [18] in a line: Viability qHTS for inhibitors of the SERCaMP assay screened against the NCATS CANVASS Library (AID 1347400). Note: nearly all actives have a fitted effect of over 70% in size. Note: potency is the fitted concentration of half-maximal effect. In outline:
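SH-SY5Y SERCaMP MJH297 cells, 1000/well; 4 h settle, 37C/5% CO2; pin-transferred cpds; 48 h; CellTiter-Glo lum. Pos ctrl bortezomib 0.0001 - 4.6 uM.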

Test [19] can be described thus: Redox Reaction Profiling qHTS: Assay Interference Panel against the NCATS CANVASS Library (AID 1347401). Note: potency is the fitted concentration of half-maximal effect. In outline: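 Resazurin (5 uM) conversion to resorufin measured with 200 uM DTT in 50 mM HEPES pH 7.3, 50 mM NaCl. Compounds tested in 11-point qHTS series. Fluorescence (ex 525/em 598 nm) read before and after 15 min dark incubation.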
For test [20], the target named is Nuclear receptor subfamily 1 group I member 3 (Homo sapiens) (UniProt Q14994). Nature of the test: qHTS for Constitutive Androstane Receptor (CAR) Agonist screened against the NCATS CANVASS Library (AID 1347373).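 Note: every well also contained 1.5 µM PK11195 alongside the test compound.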 Note: potency is the fitted concentration of half-maximal effect. In outline: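 HepG2-hCAR-CYP2B6 cells, 2500/well, attached 4hr; cpd + PK11195 1.5uM final; 24hr 37C 5% CO2. CellTiter-Fluor viability read, then ONE-Glo luminescence for CAR activation.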

For the molecule `C=C[C@@]1(C)CC[C@@H]([C@H](C)C(=O)/C=C/C(C)(C)O)O1`, the Potency entry in test [1], in test [3], in test [4], in test [6], in [7] and in test [9] was “inactive” in each case. Further, the Potency result in test [11], in test [13] and in test [14] was “inactive” throughout. For the same molecule, the result in test [2], in test [5], in test [10] and in test [12] was inactive. Moreover, in [8], the Potency is 23.5 µM (active).

As for `C=C1CC[C@@H](Br)C(C)(C)[C@]12CC=C(C)C(=O)C2`, the Potency entry in test [1], in [3], in test [4], in [6], in test [15] and in [7] was “inactive” in each case. Also, the Potency entry in [16], in [8], in [9], in [11], in test [17] and in test [13] was “inactive” throughout. Further, the Potency result in test [14], in test [18] and in test [19] was “inactive” throughout. The molecule was classed as inactive in test [2], in test [5], in test [10] and in test [12].

On to `O[C@H]1c2ccccc2-c2c3c(cc4c2[C@@H]1NCC4)OCO3`, for which the molecule was called inactive in test [2], in test [5], in test [10] and in test [12]. For the same molecule, the Potency result in test [3], in [4], in [8], in test [20] and in test [11] was “inactive” throughout. The Potency was 29.4 µM (active) in [7]; 16.6 µM (active) in test [9]; 24.3 µM (active) in test [17]; 20.9 µM (active) in test [14]; 38.1 µM (active) in test [18]; 19.2 µM (active) in [19].

As to `COc1cc2c(cc1OC)[C@@H](c1ccc3c(c1)OCO3)C(C)C(C)C2=O` (stereo partly drawn), the Potency entry in test [1], in test [3], in test [4], in test [6], in [7] and in [8] was “inactive” in each case. The Potency entry in [9], in [11], in test [17], in test [13], in test [14] and in [18] was “inactive” in each case. Besides, the Potency result in test [19] was “inactive”. The molecule was called inactive in [2], in test [5], in [10] and in test [12]. For the same molecule, the Potency in test [16] was 26.3 µM (active); in [20], 18.6 µM (active).

Turning to `C/C=C(/C)c1cc(O)c(C)c2c1Oc1cc(O)cc(C)c1C(=O)O2`, the Potency result in [1], in test [3], in test [4], in test [6], in test [15] and in test [7] was “inactive” in each case. Moreover, the Potency entry in test [8], in test [9], in [20], in test [11], in [17] and in test [18] was “inactive” in each case. Further, the Potency entry in test [19] was “inactive”. For the same molecule, the molecule was classed as inactive in test [2], in test [5], in test [10] and in test [12].

With `CC(C)=CCC[C@]12c3cc4c(cc3CC[C@@]1(C)[C@H](C)CC[C@@H]2O)[nH]c1ccccc14`, the Potency entry in test [1], in [3], in test [4], in [6], in test [15] and in [7] was “inactive” throughout. The Potency result in test [16], in [8], in test [9], in test [20], in test [11] and in test [17] was “inactive” throughout. The Potency entry in test [13], in [18] and in [19] was “inactive” in each case. For the same molecule, the molecule was classed as inactive in [2], in test [5], in [10] and in [12].
